Unmarked numbers belong to inactive results. Records with an inconclusive call do not appear. Where a call stands in place of a potency, no number is given. Activity calls are given as the source filed them. Unless noted, calls come from the whole dose curve.
How the values were obtained:
[1] = Nuclear factor erythroid 2-related factor 2/antioxidant responsive element (Nrf2/ARE) small molecule agonists: qHTS cell viability counter screen in human keratinocytes (AID 1919968; active = well fitted curve in the direction sought with a large enough effect in the repeat runs; an effect the other way counts as inactive or inconclusive; note: nearly all actives have a fitted effect of over 55% in size; note: potency is the fitted concentration of half-maximal effect)
Procedure, shortened: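 Measured as CellTiter-Fluor fluorescence, this readout tracks cytotoxicity in the same wells as the ARE-luciferase screen. HaCaT reporter cells (1,500/well) received compounds after a 5 h pre-incubation and were exposed for 23 h.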

[2] = Nuclear factor erythroid 2-related factor 2/antioxidant responsive element (Nrf2/ARE) small molecule agonists: luciferase reporter gene qHTS assay in human keratinocytes (AID 1919969); note: nearly all actives have a fitted effect of over 35% in size
[3] = biological target: Gonadotropin-releasing hormone receptor (Homo sapiens) (UniProt P30968); experiment: Human gonadotropin-releasing hormone receptor (GnRHR) small molecule agonists, calcium flux assay in GnRHR-HEK293 cells (AID 1920063); note: nearly all actives have a fitted effect of over 35% in size
Procedure, shortened: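 Fluorescence kinetics (480 nm excitation, 540 nm emission; 3 min, 1 s steps) report calcium mobilisation in human GnRHR-HEK293 cells in agonist mode. Dye incubation: 1 h, 37 C.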

[4] = biological target: KiSS-1 receptor (Homo sapiens) (UniProt Q969F8); experiment: Human kisspeptin (KISS1R) small molecule agonists, calcium flux assay in KISS1R-HEK293 cells (AID 1920064; active = well fitted curve in the direction sought with a large enough effect in the repeat runs; an effect the other way counts as inactive or inconclusive)
Procedure, shortened: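 Measures KISS1R agonism through calcium-sensitive dye fluorescence in stably transfected HEK293 cells, read for 3 min after pin-tool compound delivery; 15-point titrations in triplicate.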

[5] = G protein-coupled receptor (GPCR) small molecule agonists, calcium flux assay: HEK293 wild type cell line counter screen (AID 1920065)
Procedure, shortened: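 Readout: fluorescence at 480 nm excitation/540 nm emission, sampled at 1 s intervals for 3 min. Cells had been cultured 18 h, then dye-loaded 1 h at 37 C before compound or ATP addition.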

[6] = p53 small molecule agonists, cell-based qHTS assay with human liver microsomes (AID 1963577)
Procedure, shortened: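 Fluorescence of the beta-lactamase reporter in p53RE-bla cells, detected with LiveBLAzer substrate (2 h, room temperature, dark), served as the read-out after 16 h compound exposure at 37 C with human liver microsomes and NADPH, each 0.5 mg/mL final.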

[7] = p53 small molecule agonists, cell-based qHTS assay with rat liver microsomes (AID 1963578)
Procedure, shortened: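 Cells carrying a p53 response element–beta-lactamase reporter were plated and rested 5 h, then dosed with compound in DMSO plus rat liver microsomes and NADPH, each at 0.5 mg/mL final. After 16 h at 37 C, LiveBLAzer substrate was added for 2 h.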

[8] = p53 small molecule agonists, cell-based qHTS assay with human liver microsomes: qHTS cell viability counter screen (AID 1963579); note: nearly all actives have a fitted effect of over 45% in size
Procedure, shortened: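 Cytotoxicity counter screen: p53RE-bla, 4,000 cells/well; 5 h settle, 37 C/5% CO2; cpd + HLM 0.5 mg/mL + NADPH 0.5 mg/mL (final); 16 h, 37 C; CellTiter-Glo, 30 min RT, luminescence.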

[9] = p53 small molecule agonists, cell-based qHTS assay with rat liver microsomes: qHTS cell viability counter screen (AID 1963580); note: nearly all actives have a fitted effect of over 45% in size
Procedure, shortened: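 p53RE-bla HCT-116 cells were exposed 16 h at 37 C to compounds with rat liver microsomes (0.5 mg/mL) and NADPH (0.5 mg/mL). Viability was measured in the same wells as ATP content by CellTiter-Glo luminescence.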

[10] = p53 small molecule agonists, cell-based qHTS assay: qHTS cell viability counter screen (AID 1963581); note: nearly all actives have a fitted effect of over 45% in size
Procedure, shortened: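 In the same plates used for the p53 bla reporter, HCT-116 cells given compounds for 16 h at 37 C received CellTiter-Glo; luminescence was recorded 30 min later at room temperature.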

[11] = p53 small molecule agonists, cell-based qHTS assay (AID 1963582; active = well fitted activation curve with a large enough effect in the signal ratio in the repeat runs, not every such curve was filed as active; the % refers to the signal ratio)
Procedure, shortened: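 Compounds are pin-transferred in DMSO onto p53RE-bla cells and incubated 16 h at 37 C. The B/G FRET beta-lactamase substrate is then applied for 2 h at RT and fluorescence recorded.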

[12] = biological target: 5-hydroxytryptamine receptor 2A (Homo sapiens) (UniProt P28223); experiment: 5-hydroxytryptamine receptor 2A (HTR2A) small molecule antagonists, cell-based qHTS assay (AID 1963586); note: nearly all actives have a fitted effect of over 45% in size
Procedure, shortened: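 Antagonist-mode intracellular calcium assay: DOI (4 nM) added after 5 min compound pre-incubation at room temperature to dye-loaded HTR2A-CHO cells. Fluorescence followed for 3 min, sampled every second.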

[13] = biological target: 5-hydroxytryptamine receptor 2A (Homo sapiens) (UniProt P28223); experiment: 5-hydroxytryptamine receptor 2A (HTR2A) small molecule agonists, cell-based qHTS assay (AID 1963587); note: nearly all actives have a fitted effect of over 30% in size
Procedure, shortened: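 CHO cells stably expressing human HTR2A, plated 18 h, loaded with calcium dye 1 h at 37 C. Agonist mode: compounds added and intracellular calcium fluorescence recorded kinetically for 2 min at 1 sec intervals.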

[14] = biological target: Muscarinic acetylcholine receptor M1 (Homo sapiens) (UniProt P11229); experiment: Cholinergic receptor muscarinic 1 (CHRM1) small molecule antagonists, cell-based qHTS assay (AID 1963588); note: nearly all actives have a fitted effect of over 40% in size
Procedure, shortened: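 CHRM1-CHO calcium-flux assay, antagonist mode. Cells were seeded 18 h, dye-loaded 1 h at 37 C and given compound for 5 min at RT, then acetylcholine was added at 50nM. FDSS fluorescence was read 3 min; 15 concentrations, three runs.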

[15] = biological target: Muscarinic acetylcholine receptor M1 (Homo sapiens) (UniProt P11229); experiment: Cholinergic receptor muscarinic 1 (CHRM1) small molecule agonists, cell-based qHTS assay (AID 1963589); note: nearly all actives have a fitted effect of over 35% in size
Procedure, shortened: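 Each compound was tested at 15 concentrations across three independent runs on dye-loaded CHO cells stably expressing human CHRM1, reading intracellular calcium fluorescence kinetically at 1 sec intervals.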

[16] = cAMP Responsive Elements (CRE) small molecule agonists, cell-based qHTS assay (AID 1963590)
Procedure, shortened: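 Cell line: CRE-bla HEK 293T; medium DMEM/10% dialyzed FBS/0.1 mM NEAA/1 mM pyruvate/25 mM HEPES; 3 h compound exposure; beta-lactamase FRET readout after 2 h substrate loading at RT.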

[17] = cAMP Responsive Elements (CRE) small molecule antagonists, cell-based qHTS assay (AID 1963591; active = well fitted inhibition curve with a large enough effect in the signal ratio in the repeat runs, not every such curve was filed as active; the % refers to the signal ratio)
Procedure, shortened: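 Inhibition of NKH477-driven (0.25 uM final) CRE-beta-lactamase signal in HEK293T cells, 3 h compound exposure at 37 °C, detected by FRET substrate fluorescence.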

[18] = biological target: Beta-2 adrenergic receptor (Homo sapiens) (UniProt P07550); experiment: Adrenergic beta2 receptor (ADRB2) small molecule antagonists, cell-based qHTS assay (AID 1963592); note: series mostly up to about 92 µM; nearly all actives have a fitted effect of over 50% in size
Procedure, shortened: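 Cells (CHO, stable ADRB2 overexpression) incubated 18-20hr at 37C; compounds added from DMSO; agonist mix (1nM isoproterenol, 100uM IBMX, 25uM Ro-20-1724) added; 0.5hr RT; d2-cAMP and anti-cAMP-cryptate added; 1hr RT; 665/615 nm read.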

[19] = biological target: D(2) dopamine receptor (Homo sapiens) (UniProt P14416); experiment: Dopamine D2 receptor (DRD2) small molecule agonists, cell-based qHTS assay (AID 1963594); note: nearly all actives have a fitted effect of over 35% in size
Procedure, shortened: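 HEK293 cells stably expressing human DRD2, pre-treated with PDE inhibitor Ro20-1724 (0.1 mM final) and compound 10 min at room temperature, then stimulated with NKH477 (200nM […]) for 30 min. cAMP read by HTRF (665/620 nm).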

[20] = biological target: D(2) dopamine receptor (Homo sapiens) (UniProt P14416); experiment: Dopamine D2 receptor (DRD2) small molecule antagonists, cell-based qHTS assay (AID 1963595; active = well fitted inhibition curve with a large enough effect in the signal ratio in the repeat runs, with a control signal flat; the % refers to the signal ratio)
Procedure, shortened: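 HEK293 cells stably expressing DRD2 were preincubated with 0.1 mM Ro20-1724, then with compound for 10 min at room temperature. Cells were stimulated with 200 nM NKH477 plus 12 nM quinpirole for 30 min, and cAMP was read by HTRF.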

Chain of 5-hydroxytryptamine receptor 2A (Homo sapiens) (P28223 whole entry, looked up): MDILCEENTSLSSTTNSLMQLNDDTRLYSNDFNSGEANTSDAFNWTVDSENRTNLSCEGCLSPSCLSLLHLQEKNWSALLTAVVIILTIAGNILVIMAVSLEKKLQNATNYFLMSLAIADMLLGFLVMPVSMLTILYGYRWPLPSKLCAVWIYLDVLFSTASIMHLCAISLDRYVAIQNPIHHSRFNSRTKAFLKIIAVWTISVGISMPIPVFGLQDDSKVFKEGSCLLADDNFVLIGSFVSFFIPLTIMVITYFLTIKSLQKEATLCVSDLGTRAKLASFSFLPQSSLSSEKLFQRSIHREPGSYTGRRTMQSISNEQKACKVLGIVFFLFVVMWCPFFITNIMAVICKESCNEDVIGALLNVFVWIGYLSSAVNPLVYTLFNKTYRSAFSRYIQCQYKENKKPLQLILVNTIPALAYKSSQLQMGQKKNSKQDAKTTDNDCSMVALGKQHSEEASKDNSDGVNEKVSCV
Chain of Beta-2 adrenergic receptor (Homo sapiens) (P07550 whole entry, looked up): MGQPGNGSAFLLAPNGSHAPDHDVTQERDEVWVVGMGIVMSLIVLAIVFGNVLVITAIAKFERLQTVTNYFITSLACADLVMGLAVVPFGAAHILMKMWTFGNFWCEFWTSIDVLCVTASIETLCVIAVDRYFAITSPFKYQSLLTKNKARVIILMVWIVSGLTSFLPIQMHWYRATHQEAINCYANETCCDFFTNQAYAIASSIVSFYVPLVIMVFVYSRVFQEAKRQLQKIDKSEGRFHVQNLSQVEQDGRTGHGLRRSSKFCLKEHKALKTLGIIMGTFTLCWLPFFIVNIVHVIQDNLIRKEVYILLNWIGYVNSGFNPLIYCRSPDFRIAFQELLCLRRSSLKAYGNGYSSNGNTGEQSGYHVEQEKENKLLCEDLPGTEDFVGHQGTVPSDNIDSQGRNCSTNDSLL
Chain of Muscarinic acetylcholine receptor M1 (Homo sapiens) (P11229 whole entry, looked up): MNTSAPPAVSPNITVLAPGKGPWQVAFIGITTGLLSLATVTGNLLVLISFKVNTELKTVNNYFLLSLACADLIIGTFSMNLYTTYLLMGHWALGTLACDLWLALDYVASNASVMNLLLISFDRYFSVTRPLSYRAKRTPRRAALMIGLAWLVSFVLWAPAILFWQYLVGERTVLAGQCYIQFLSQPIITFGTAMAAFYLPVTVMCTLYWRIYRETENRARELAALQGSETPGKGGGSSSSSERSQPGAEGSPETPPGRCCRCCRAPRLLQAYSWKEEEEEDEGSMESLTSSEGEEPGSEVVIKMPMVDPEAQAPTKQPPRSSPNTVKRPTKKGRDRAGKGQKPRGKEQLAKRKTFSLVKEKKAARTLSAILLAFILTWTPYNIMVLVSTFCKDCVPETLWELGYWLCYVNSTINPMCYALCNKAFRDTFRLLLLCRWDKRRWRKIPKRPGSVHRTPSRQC
Chain of Gonadotropin-releasing hormone receptor (Homo sapiens) (P30968 whole entry, looked up): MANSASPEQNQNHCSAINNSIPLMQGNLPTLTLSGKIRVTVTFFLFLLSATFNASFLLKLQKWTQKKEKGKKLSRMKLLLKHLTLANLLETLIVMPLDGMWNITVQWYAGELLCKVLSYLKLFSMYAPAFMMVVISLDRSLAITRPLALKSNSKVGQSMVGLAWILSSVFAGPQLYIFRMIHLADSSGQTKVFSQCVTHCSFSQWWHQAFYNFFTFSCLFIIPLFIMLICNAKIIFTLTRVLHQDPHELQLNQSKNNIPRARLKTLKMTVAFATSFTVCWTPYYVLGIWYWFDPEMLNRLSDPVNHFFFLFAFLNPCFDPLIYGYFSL
Chain of D(2) dopamine receptor (Homo sapiens) (P14416 whole entry, looked up): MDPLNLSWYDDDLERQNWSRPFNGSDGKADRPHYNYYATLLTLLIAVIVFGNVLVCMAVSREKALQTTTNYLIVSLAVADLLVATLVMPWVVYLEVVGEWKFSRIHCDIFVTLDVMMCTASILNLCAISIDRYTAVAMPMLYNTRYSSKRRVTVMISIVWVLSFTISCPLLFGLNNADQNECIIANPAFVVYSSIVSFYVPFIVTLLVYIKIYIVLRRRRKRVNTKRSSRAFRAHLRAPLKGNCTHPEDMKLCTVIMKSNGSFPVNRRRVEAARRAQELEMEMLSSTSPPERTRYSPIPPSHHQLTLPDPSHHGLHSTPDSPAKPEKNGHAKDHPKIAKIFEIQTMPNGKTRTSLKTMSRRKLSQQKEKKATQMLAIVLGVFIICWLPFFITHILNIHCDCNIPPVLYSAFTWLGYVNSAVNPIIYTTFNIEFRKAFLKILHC
Chain of KiSS-1 receptor (Homo sapiens) (Q969F8 whole entry, looked up): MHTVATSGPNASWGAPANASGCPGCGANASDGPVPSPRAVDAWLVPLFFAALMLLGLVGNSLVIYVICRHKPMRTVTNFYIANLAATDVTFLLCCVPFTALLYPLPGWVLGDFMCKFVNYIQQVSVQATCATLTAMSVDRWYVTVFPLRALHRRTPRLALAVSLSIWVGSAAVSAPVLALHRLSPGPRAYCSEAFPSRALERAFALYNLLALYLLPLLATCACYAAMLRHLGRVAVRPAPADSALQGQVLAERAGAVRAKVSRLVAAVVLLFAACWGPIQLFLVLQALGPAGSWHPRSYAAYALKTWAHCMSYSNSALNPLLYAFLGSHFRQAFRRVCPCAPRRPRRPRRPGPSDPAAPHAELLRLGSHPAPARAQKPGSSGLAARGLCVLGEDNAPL

SMILES	Potency [1]	Potency [2]	Potency [3]	Potency [4]	Potency [5]	Potency [6]	Potency [7]	Potency [8]	Potency [9]	Potency [10]	Potency [11]	Potency [12]	Potency [13]	Potency [14]	Potency [15]	Potency [16]	Potency [17]	Potency [18]	Potency [19]	Potency [20]
O=C1NC2NC(=O)NC2N1 (stereo unspecified)	inactive	inactive	inactive	inactive	inactive	inactive	inactive	inactive	inactive	inactive	inactive	inactive	inactive	inactive	inactive	inactive	inactive	inactive	inactive	
O=C(O)c1cccc(C(F)(F)F)c1	inactive	inactive	inactive	inactive	inactive	inactive	inactive	inactive	inactive	inactive	inactive	inactive	inactive	inactive	inactive	inactive	inactive	inactive		inactive
CC(C)(C)CC(C)(C)c1ccc(O)c(-n2nc3ccccc3n2)c1	48.6 µM (active)	inactive	inactive	inactive	inactive	inactive	inactive	inactive	inactive	inactive	inactive	inactive	inactive	inactive	inactive	inactive	inactive	inactive	inactive	inactive
C#CC(C)(O)CC(C)C (stereo unspecified)	inactive	inactive	inactive	inactive	inactive	inactive	inactive	inactive	inactive	inactive	inactive	inactive	inactive	inactive	inactive	inactive	inactive	inactive		inactive
O=c1[nH]cnc2c1ncn2[C@@H]1O[C@H](CO)[C@@H](O)[C@H]1O	inactive	inactive	inactive	inactive	inactive	inactive	inactive	inactive	inactive	inactive	inactive	inactive	inactive	inactive	inactive	inactive	inactive	inactive	inactive	inactive
O=C(OCCOCCO)c1ccccc1Nc1cccc(C(F)(F)F)c1	inactive	inactive	inactive	inactive	inactive	inactive	inactive	inactive	inactive	inactive	inactive	inactive	inactive	inactive	inactive	inactive	inactive	inactive		inactive
FC(F)(F)C(Cl)(Cl)Cl	inactive	inactive	inactive	inactive	inactive	inactive	inactive	inactive	inactive	inactive	inactive	inactive	inactive	inactive	inactive	inactive	inactive	inactive	inactive	inactive

From PubChem BioAssay (Tox21)
